The results in this text go back to PubChem BioAssay (NCI).

Test systems include SR leukemia; RPMI-8226 leukemia; OVCAR-8 ovarian; OVCAR-5 ovarian; OVCAR-4 ovarian; IGROV1 ovarian; OVCAR-3 ovarian; HS 578T breast; NCI/ADR-RES ovarian; BT-549 breast; MDA-MB-435 melanoma; MCF7 breast; HCT-116 colon; HCC-2998 colon; KM12 colon; SK-OV-3 ovarian; T-47D breast; SW-620 colon.
What all share (assay): NCI-60 one-dose screen, 48 h (100 = growth as untreated, 0 = no growth, -100 = all killed)
Holding throughout (conditions): 10 µM unless noted

Molecules are shown by their SMILES. This is part of a sample that, as a whole, favours compounds with a hit. Of some 83,000 tested, about 20% had one in any assay.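 Testing used 96-well plates and a 48-hour single-concentration exposure. Example: -40 means 40% of the starting cells died.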 Values without a mark were called inactive. The source made the active and inactive calls. The calls were made as follows: active = growth percent below 10; inactive = the rest.

Consider `CC(C)OC(=O)[C@H](C)N[P@@](=O)(OC[C@@]1(C)O[C@@H](n2cc(F)c(N)nc2=O)C[C@@H]1O[P@](=O)(N[C@@H](C)C(=O)OC(C)C)Oc1ccccc1)Oc1ccccc1`, for which the growth with SR leukemia is 124%; in the experiment on RPMI-8226 leukemia, 105%; in the experiment on OVCAR-8 ovarian, 79.4%; with OVCAR-5 ovarian, 110%; with OVCAR-4 ovarian, 112%; with IGROV1 ovarian, 94.4%. Further, the growth in the experiment on OVCAR-3 ovarian was 102%; in the experiment on HS 578T breast, 85.6%; in the experiment on NCI/ADR-RES ovarian, 103%; with BT-549 breast, 75.9%; in the experiment with MDA-MB-435 melanoma it was 86.6%; in the experiment on MCF7 breast, 50.3%. Also, the figures for the growth in the experiment on HCT-116 colon, in the experiment with HCC-2998 colon and in the experiment with KM12 colon were 88.2%, 46.7% and 76%, respectively.
On to `CC1C(=O)CCCC1=O`, for which the growth in the experiment on SR leukemia was 97.6%; in the experiment with RPMI-8226 leukemia it was 101%; in the experiment on OVCAR-8 ovarian it was 107%; in the experiment on OVCAR-5 ovarian it was 104%; in the experiment on SK-OV-3 ovarian, 108%; in the experiment on OVCAR-3 ovarian, 118%. The growth in the experiment on NCI/ADR-RES ovarian was 113%; in the experiment on T-47D breast, 96.1%; with BT-549 breast it was 104%; in the experiment with MDA-MB-435 melanoma it was 105%; in the experiment on SW-620 colon it was 113%; in the experiment on MCF7 breast, 95.8%. For the same molecule, the figures for the growth in the experiment on HCT-116 colon, in the experiment on HCC-2998 colon and in the experiment on KM12 colon were 113%, 109% and 113%, respectively.
In the case of `COc1ccc2sc(-n3nc4nc5n(c(=O)c4c3N)-c3ccccc3Sc3ccccc3-5)nc2c1`, the growth with SR leukemia is 65.2%; in the experiment on RPMI-8226 leukemia, 45.5%; in the experiment with OVCAR-8 ovarian, 81.7%; in the experiment on OVCAR-4 ovarian, 66.4%; with SK-OV-3 ovarian, 91.8%; with IGROV1 ovarian, 67.9%. The growth in the experiment on OVCAR-3 ovarian was 76.6%; in the experiment with HS 578T breast, 90.6%; in the experiment on NCI/ADR-RES ovarian, 74%; with T-47D breast it was 29.2%; in the experiment with BT-549 breast, 73.2%; in the experiment on MDA-MB-435 melanoma it was 79.5%. Moreover, the growth in the experiment with SW-620 colon was 95.6%; with MCF7 breast, 54.2%; in the experiment with HCT-116 colon, 65.7%; in the experiment on HCC-2998 colon, 93.6%; in the experiment on KM12 colon, 81.4%.
With `COc1cc2ncnc(-n3ncc4cc(NC(=O)Nc5ccc(Cl)c(Cl)c5)ccc43)c2cc1OC`, the growth with SR leukemia was 9.64% (active); with RPMI-8226 leukemia it was -0.257% (active); in the experiment on OVCAR-8 ovarian, 2.71% (active); in the experiment on OVCAR-4 ovarian, -32.3% (active); with SK-OV-3 ovarian, -24.9% (active); with IGROV1 ovarian, -58.3% (active). For the same molecule, the growth was -65.5% (active) in the experiment on OVCAR-3 ovarian; -5% (active) in the experiment with HS 578T breast; -30.7% (active) in the experiment with NCI/ADR-RES ovarian; -0.727% (active) in the experiment with T-47D breast; -26.9% (active) in the experiment with BT-549 breast; -31.1% (active) with MDA-MB-435 melanoma. For the same molecule, the growth was -32.4% (active) with SW-620 colon; -34.8% (active) with MCF7 breast; 23.9% with HCT-116 colon; 15.4% with HCC-2998 colon; 0.483% (active) with KM12 colon.
`Cc1sc(NC(=O)c2ccc(C(C)(C)C)cc2)c(C(=O)O)c1C`: the growth with SR leukemia was 62.8%; in the experiment on RPMI-8226 leukemia, 47.2%; in the experiment with OVCAR-8 ovarian, 56.5%; in the experiment with OVCAR-5 ovarian it was 94%; with SK-OV-3 ovarian it was 103%; in the experiment on IGROV1 ovarian it was 70.9%. Besides, the growth is 71.7% with OVCAR-3 ovarian; 58.9% in the experiment on NCI/ADR-RES ovarian; 87.5% in the experiment with T-47D breast; 88.8% with BT-549 breast; 96.1% in the experiment on MDA-MB-435 melanoma; 60% in the experiment on SW-620 colon. The growth was 62.2% in the experiment with MCF7 breast, 45.3% in the experiment with HCT-116 colon, 71.2% in the experiment with HCC-2998 colon and 28.8% in the experiment with KM12 colon.
On to `Nc1nc2cc(O)ccc2n2cc3c(F)cccc3c12`, for which the growth with SR leukemia was 10.8%; in the experiment on RPMI-8226 leukemia, 53.7%; in the experiment on OVCAR-8 ovarian it was 26.5%; in the experiment on OVCAR-5 ovarian, 38.7%; in the experiment with OVCAR-4 ovarian it was -4.95% (active); in the experiment on OVCAR-3 ovarian, 30%. Further, the growth with HS 578T breast is -21.4% (active); in the experiment with NCI/ADR-RES ovarian it was 15.8%; in the experiment with MDA-MB-435 melanoma, -8.3% (active); in the experiment with SW-620 colon it was 17.5%; with MCF7 breast it was -7.71% (active); with HCT-116 colon it was 15.1%. Besides, the growth with HCC-2998 colon was 58.5%; with KM12 colon, 35.3%.
For `COc1ccc(-c2nc(SCC(C)C)nc(Nc3ccccc3)c2C#N)cc1`, the growth was 48.9% with SR leukemia; 87.6% in the experiment with RPMI-8226 leukemia; 74.4% in the experiment on OVCAR-8 ovarian; -12.2% (active) with OVCAR-4 ovarian; 97.6% with SK-OV-3 ovarian; 74.7% with IGROV1 ovarian. The growth in the experiment with OVCAR-3 ovarian was 46.2%; with HS 578T breast, 72.7%; with NCI/ADR-RES ovarian it was 85.9%; in the experiment on T-47D breast, 51.3%; with BT-549 breast it was 101%; in the experiment with MDA-MB-435 melanoma, 92.8%. For the same molecule, the growth in the experiment on SW-620 colon is 67.8%; in the experiment on MCF7 breast, 75.7%; in the experiment with HCT-116 colon, 38.5%; in the experiment with HCC-2998 colon, 99.3%; in the experiment with KM12 colon, 97.9%.
In the case of `CCOC(=O)CSSCC(=O)OCC`, the growth with SR leukemia is 88.7%; with RPMI-8226 leukemia, 98.6%; in the experiment with OVCAR-8 ovarian, 101%; in the experiment on OVCAR-5 ovarian, 108%; with SK-OV-3 ovarian, 102%; in the experiment on IGROV1 ovarian, 110%. The growth with OVCAR-3 ovarian was 110%; in the experiment with NCI/ADR-RES ovarian, 110%; with T-47D breast, 94.4%; with BT-549 breast it was 110%; in the experiment on MDA-MB-435 melanoma it was 99.4%; with SW-620 colon it was 111%. In addition, the growth in the experiment on MCF7 breast is 95.2%; with HCT-116 colon, 108%; in the experiment on HCC-2998 colon, 108%; with KM12 colon, 105%.
In the case of `COC(=O)/C=C/c1cc(O)c2oc(-c3ccc(O)c(O)c3)c(C(=O)OC)c2c1`, the growth in the experiment on SR leukemia was 22%; in the experiment on RPMI-8226 leukemia, -16.8% (active); with OVCAR-8 ovarian it was 18.5%; in the experiment on OVCAR-5 ovarian it was 43.6%; in the experiment with OVCAR-4 ovarian, 42.8%; in the experiment on OVCAR-3 ovarian it was 11.7%. The growth in the experiment with HS 578T breast is 18.3%; with NCI/ADR-RES ovarian, -3.33% (active); in the experiment on BT-549 breast it was 46.6%; with MDA-MB-435 melanoma, -37.1% (active); in the experiment on SW-620 colon, 14.8%; with MCF7 breast, 9.36% (active). Also, the growth with HCT-116 colon was 24.5%; in the experiment on HCC-2998 colon it was 47.2%; in the experiment with KM12 colon it was 13.8%.
On to `N#Cc1ccc(NC2c3ccccc3CC2O)cc1` (configuration not stated), for which the growth was 99.3% in the experiment on SR leukemia; 96.3% in the experiment with RPMI-8226 leukemia; 122% with OVCAR-8 ovarian; 113% in the experiment with OVCAR-5 ovarian; 106% with SK-OV-3 ovarian; 116% with IGROV1 ovarian. In addition, the growth with OVCAR-3 ovarian was 129%; in the experiment on NCI/ADR-RES ovarian it was 115%; in the experiment on T-47D breast, 103%; in the experiment on BT-549 breast, 99.2%; in the experiment with MDA-MB-435 melanoma, 117%; with MCF7 breast, 95.8%. Also, the results for the growth with HCT-116 colon, in the experiment with HCC-2998 colon and in the experiment on KM12 colon were 101%, 105% and 112%, respectively.
